The source made the active and inactive calls.
Assays:
[1] = binders of probe aFSTL3 on microarray, primary screen, stem cell growth factor project, biochemical, small-molecule microarray, fluorescence 635/667 (AID 1064); conditions: higher = more signal;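 note: measures binding of the biotinylated anti-FSTL3 antibody to printed compounds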
[2] = binders from COS7 lysate, DM2A8 probe, primary screen, torsin A project, cell lysate, small-molecule microarray, fluorescence 635/667 (AID 1065); conditions: higher = more signal, COS7 lysate expressing mutant human TOR1A
[3] = binders of probe aFGF2 on microarray, primary screen, stem cell growth factor project, biochemical, small-molecule microarray, fluorescence 635/667 (AID 1067); conditions: higher = more signal;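 note: measures binding of biotinylated aFGF2 protein to printed compounds on slides; z-score merges feature fluorescence and signal-to-noise across triplicate slides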
[4] = binders of probe aFGF10 on microarray, primary screen, stem cell growth factor project, biochemical, small-molecule microarray, fluorescence 635/667 (AID 1071); conditions: higher = more signal;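 note: score merges 667 nm spot intensity and signal to noise from triplicate slides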
[5] = biological target: Neurogenic locus notch homolog protein 2 (Homo sapiens) (UniProt Q04721); assay: Notch2 binders on small-molecule microarrays, primary screen, biochemical, small-molecule microarray, 635 nm fluorescence, stem cell growth factors (AID 1073); conditions: Notch2 binding, higher = more signal
[6] = biological target: Pro-neuregulin-1, membrane-bound isoform (Homo sapiens) (UniProt Q02297); assay: NRG1 binders on small-molecule microarrays, primary screen, psychiatric disease protein project, biochemical, small-molecule microarray, fluorescence 635/667 (AID 1075); conditions: NRG1 binding, 635 nm fluorescence, higher = more signal;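 note: score combines 667 nm spot fluorescence with signal to noise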
[7] = test system: Neuregulin-1 EGF-like domain; assay: binders of neuregulin-1 EGF-like domain, primary screen, biochemical, small-molecule microarray, 635 nm fluorescence (AID 1081); conditions: small-molecule microarray binding, higher = more signal;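 note: binding of the protein to compounds printed on small-molecule microarray slides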
[8] = FRG1 promoter luciferase signal modulators, primary screen, FRG1 inhibition for FSHD, cell-based, C2C12 myotubes, firefly/Renilla luciferase, luminescence (AID 1084); conditions: higher = more signal, called active from +8 up or from −8 down
[9] = binders of probe aFST on microarray, primary screen, stem cell growth factor project, biochemical, small-molecule microarray, fluorescence 635/667 (AID 1086); conditions: higher = more signal;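 note: score merges 667 nm fluorescence with signal-to-noise of each printed compound spot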
[10] = binders of probe aHhip on microarray, primary screen, stem cell growth factor project, biochemical, small-molecule microarray, fluorescence 635/667 (AID 1087); conditions: higher = more signal;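 note: score merges spot fluorescence at 667nm with spot signal to noise ratio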

Chain of Pro-neuregulin-1, membrane-bound isoform (Homo sapiens) (Q02297 whole entry, looked up, the tested form may be a part, canonical isoform): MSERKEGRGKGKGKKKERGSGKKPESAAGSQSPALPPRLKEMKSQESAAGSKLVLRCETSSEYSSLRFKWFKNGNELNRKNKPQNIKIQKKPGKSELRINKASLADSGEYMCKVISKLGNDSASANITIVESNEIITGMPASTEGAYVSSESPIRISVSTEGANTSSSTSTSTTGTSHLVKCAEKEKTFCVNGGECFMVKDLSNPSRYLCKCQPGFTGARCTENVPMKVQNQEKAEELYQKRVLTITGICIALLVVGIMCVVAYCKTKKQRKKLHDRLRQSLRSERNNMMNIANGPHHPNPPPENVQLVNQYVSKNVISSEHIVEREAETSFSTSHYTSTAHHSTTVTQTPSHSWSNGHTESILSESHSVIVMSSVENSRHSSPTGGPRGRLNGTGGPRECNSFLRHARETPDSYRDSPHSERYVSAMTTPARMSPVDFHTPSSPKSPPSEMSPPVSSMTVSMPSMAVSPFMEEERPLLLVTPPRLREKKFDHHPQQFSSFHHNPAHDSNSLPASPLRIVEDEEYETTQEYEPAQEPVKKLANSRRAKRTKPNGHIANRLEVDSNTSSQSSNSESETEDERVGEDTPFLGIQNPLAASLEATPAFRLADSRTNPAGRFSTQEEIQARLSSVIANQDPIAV
Chain of Neurogenic locus notch homolog protein 2 (Homo sapiens) (Q04721 whole entry, looked up, canonical isoform): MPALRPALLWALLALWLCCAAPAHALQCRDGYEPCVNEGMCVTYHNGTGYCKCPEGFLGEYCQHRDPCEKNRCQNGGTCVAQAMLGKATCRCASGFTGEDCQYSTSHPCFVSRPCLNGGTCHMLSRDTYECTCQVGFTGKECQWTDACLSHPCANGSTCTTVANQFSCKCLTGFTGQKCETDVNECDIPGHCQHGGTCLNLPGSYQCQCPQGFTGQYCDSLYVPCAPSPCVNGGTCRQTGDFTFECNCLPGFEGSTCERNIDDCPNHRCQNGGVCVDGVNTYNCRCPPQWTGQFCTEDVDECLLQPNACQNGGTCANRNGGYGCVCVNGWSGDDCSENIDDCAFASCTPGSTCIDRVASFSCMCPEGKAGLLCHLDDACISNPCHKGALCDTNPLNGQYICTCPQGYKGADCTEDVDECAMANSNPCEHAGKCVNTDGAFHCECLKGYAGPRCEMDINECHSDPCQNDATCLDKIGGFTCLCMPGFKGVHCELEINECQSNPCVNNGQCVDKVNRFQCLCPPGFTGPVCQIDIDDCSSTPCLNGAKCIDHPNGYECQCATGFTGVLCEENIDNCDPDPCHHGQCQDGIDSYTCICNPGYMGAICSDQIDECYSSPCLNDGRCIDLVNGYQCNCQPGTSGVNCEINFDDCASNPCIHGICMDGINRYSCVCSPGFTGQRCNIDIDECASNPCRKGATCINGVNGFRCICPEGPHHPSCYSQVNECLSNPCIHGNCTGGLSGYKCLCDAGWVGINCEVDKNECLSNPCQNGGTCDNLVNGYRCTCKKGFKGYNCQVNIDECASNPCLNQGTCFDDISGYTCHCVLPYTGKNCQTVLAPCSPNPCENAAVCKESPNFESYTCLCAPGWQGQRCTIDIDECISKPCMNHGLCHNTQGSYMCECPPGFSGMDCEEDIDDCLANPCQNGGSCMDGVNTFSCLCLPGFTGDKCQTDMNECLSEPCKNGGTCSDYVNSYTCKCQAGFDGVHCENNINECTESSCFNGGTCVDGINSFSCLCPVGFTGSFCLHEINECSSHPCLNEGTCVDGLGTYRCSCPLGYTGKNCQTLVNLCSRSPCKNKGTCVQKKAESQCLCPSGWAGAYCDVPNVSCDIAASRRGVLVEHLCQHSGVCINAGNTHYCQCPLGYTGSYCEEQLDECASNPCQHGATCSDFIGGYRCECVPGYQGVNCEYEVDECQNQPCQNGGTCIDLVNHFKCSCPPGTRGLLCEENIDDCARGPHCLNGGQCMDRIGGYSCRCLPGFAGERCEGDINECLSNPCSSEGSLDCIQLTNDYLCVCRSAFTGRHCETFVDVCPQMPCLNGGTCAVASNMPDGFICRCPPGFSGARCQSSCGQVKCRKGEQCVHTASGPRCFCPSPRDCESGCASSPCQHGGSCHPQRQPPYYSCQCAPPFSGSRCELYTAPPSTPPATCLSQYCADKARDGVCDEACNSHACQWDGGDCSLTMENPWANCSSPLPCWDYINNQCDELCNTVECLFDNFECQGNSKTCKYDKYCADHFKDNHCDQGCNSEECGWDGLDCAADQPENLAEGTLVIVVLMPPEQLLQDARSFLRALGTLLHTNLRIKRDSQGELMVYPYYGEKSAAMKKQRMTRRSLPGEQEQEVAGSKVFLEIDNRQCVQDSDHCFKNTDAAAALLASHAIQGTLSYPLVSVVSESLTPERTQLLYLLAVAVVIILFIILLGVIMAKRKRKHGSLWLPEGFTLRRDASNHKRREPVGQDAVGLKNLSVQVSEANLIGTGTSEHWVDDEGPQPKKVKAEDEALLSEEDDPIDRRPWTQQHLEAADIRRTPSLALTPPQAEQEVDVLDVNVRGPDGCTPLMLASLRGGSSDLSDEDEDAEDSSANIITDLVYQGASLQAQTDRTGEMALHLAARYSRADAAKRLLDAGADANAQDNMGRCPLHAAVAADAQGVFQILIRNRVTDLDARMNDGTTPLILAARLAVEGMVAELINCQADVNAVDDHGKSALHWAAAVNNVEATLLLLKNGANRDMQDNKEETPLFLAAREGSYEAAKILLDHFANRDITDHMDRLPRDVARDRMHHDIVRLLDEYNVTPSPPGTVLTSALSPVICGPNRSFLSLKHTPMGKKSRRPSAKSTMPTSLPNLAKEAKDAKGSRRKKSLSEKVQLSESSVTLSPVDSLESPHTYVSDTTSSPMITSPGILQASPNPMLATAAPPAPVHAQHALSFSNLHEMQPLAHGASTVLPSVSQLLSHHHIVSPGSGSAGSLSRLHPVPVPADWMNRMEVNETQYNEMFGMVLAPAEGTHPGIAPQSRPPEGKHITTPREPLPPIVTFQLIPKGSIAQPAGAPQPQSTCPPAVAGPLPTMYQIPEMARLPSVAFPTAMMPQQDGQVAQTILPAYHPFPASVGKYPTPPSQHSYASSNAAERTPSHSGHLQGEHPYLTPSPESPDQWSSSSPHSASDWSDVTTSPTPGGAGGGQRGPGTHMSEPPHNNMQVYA

Compound | composite z-score [1] | composite z-score [2] | composite z-score [3] | composite z-score [4] | composite z-score [5] | composite z-score [6] | composite z-score [7] | z-score [8] | composite z-score [9] | composite z-score [10]
O=C1c2ccccc2[C@@]2(Cc3ccccc3N(CCN3CCOCC3)C2=O)[C@H](c2ccc(CO)cc2)N1Cc1ccccc1 | -0.0459 | -0.374 | -0.166 | -0.318 | -0.933 | -0.561 | -0.86 | -0.0352 (inactive) | -0.0633 | -0.0618
C=C(COC)/C(=C/C[C@@H](OC(C)=O)c1ccc(OCCO)cc1)c1cc(C(=O)OC)ccc1OC | -0.524 | 0.118 | -0.0316 | 0.872 | 0.62 | 0.67 | 0.705 | 0.296 (inactive) | 0.627 | 0.107
CC(=O)n1cc(C(O)C2C=CC3C(=O)N(C)C(=O)C3N2Nc2ccccc2)c2ccccc21 (stereo not given) | 0.508 | 0.287 | 0.0672 | 0.974 | 1.58 | 1.78 | 1.27 | 0.376 (inactive) | 0.951 | -0.0196
COc1cc(OC)c(C(O)C2C=CC3C(=O)NC(=O)C3N2Nc2ccc(Cl)cc2Cl)cc1Br (stereo not given) | 0.379 | -0.0156 | 0.19 | 0.141 | 1.61 | 1.9 | 1.11 | 0.809 (inactive) | 1.58 | -0.199
C=CCOC(=O)[C@H]1[C@@H]2C(=O)O[C@@H](c3ccccc3)[C@@H](c3ccccc3)N2[C@@H](c2ccc(OCCOC(=O)[C@H]3C[C@H]4C(=O)N5CCC[C@H]5C(=O)N4[C@H]3c3ccc(O)cc3)cc2)[C@]12C(=O)Nc1ccc(I)cc12 | 2.15 | 2.13 | 0.555 | 0.791 | 1.71 | 2.72 | 1.44 | -0.269 (inactive) | 2.72 | 2.39
COCCOC(=O)N1C(=O)[C@@]2(c3cc(C#Cc4ccc(OC)cc4)ccc31)[C@H](c1ccc(O)cc1)N1[C@H](c3ccccc3)[C@H](c3ccccc3)OC(=O)[C@H]1[C@@H]2C(=O)NC[C@H](O)c1ccccc1 | -0.273 | 0.101 | -0.155 | 0.63 | 1.29 | 1.53 | 1.34 | 0.1 (inactive) | 0.536 | 0.192
[N-]=[N+]=Nc1ccccc1C[C@]1(C(N)=O)N=C(c2ccc(OCCCO)cc2)O[C@H]1c1ccccc1 | 0.235 | 0.327 | 0.0931 | 0.373 | 0.361 | 1.82 | 1.22 | -3.01 (inactive) | 0.85 | -0.0237
CCCCCCC#C[Si](O[C@H](c1ccccc1)c1cn([C@H](CO)Cc2ccccc2)nn1)(C(C)C)C(C)C | -0.206 | 0.0423 | -0.142 | 0.296 | -0.39 | -0.138 | 1 | -0.334 (inactive) | -0.682 | -0.0324
C=CCOC(=O)[C@@H]1[C@H]2C(=O)O[C@H](c3ccccc3)[C@H](c3ccccc3)N2[C@H](c2ccc(OCCOC(=O)[C@@H]3C[C@@H]4C(=O)N[C@@H](CCCCN(C)C)C(=O)N4[C@@H]3c3ccc(O)cc3)cc2)[C@@]12C(=O)Nc1ccc(I)cc12 | -0.317 | 0.25 | -0.0216 | 0.347 | 1.2 | 1.11 | 1.2 | 0.0976 (inactive) | 0.171 | -0.108
CN1C(=O)[C@]2(Cc3ccccc3)N=C(c3ccc(OCCCO)cc3)O[C@@H]2c2ccccc21 | 0.547 | 0.758 | -0.0333 | 0.802 | 0.826 | 1.36 | 1.35 | -0.113 (inactive) | 0.265 | 0.12
CCCCc1cn(C[C@H](Cc2ccccc2)NC(=O)N[C@H](CO)CCc2oc(C(C)=O)c(C(=O)OC)c2C(=O)OC)nn1 | -0.422 | 0.651 | -0.166 | 0.864 | 1.56 | 0.979 | 1.32 | 0.833 (inactive) | 0.839 | -0.0994
CN1C(=O)C2C=CC(C(O)c3ccc(-c4ccccc4)s3)N(N(c3ccccc3)c3ccccc3)C2C1=O (stereo not given) | 0.415 | -0.235 | 0.0034 | 0.199 | 1.15 | 0.782 | 0.949 | 0.685 (inactive) | 0.422 | 0.248
COc1ccc(C(O)C2C=CC3C(=O)NC(=O)C3N2Nc2ccccn2)cc1 (stereo not given) | -0.0118 | -0.765 | 0.0143 | 0.585 | 0.891 | 0.843 | 0.844 | 1 (inactive) | 0.357 | -0.159
C=CCN1C(=O)[C@@]2(O[C@@H](CCO)[C@H]([Si](C)(C)c3ccc(OC)cc3)[C@H]2C)c2cc(NC(=O)c3ccc(OC)cc3)ccc21 | -0.114 | 0.612 | -0.0739 | -0.0379 | 0.454 | 0.213 | 0.949 | -0.797 (inactive) | 0.171 | -0.0003
CC(C)OC(=O)C=C1C[C@@H](c2ccccc2C(F)(F)F)O[C@@H](c2ccccc2C(F)(F)F)O1 | -0.173 | -0.11 | -0.0924 | -0.443 | 0.647 | 0.113 | -0.0471 | 0.009 (inactive) | 0.2 | -0.0994
O=C1[C@H]2C=C(Br)[C@H](C[C@@H]2OCCCCO)[C@@]12CO2 | -0.441 | -0.199 | -0.116 | 0.0593 | 0.0769 | -0.434 | -0.0036 | -0.636 (inactive) | -0.241 | -0.0237
COC(=O)[C@@]1(Cc2ccc(F)cc2)[C@H]2c3cc(C(=O)N(C)C)n(Cc4ccc(S(C)(=O)=O)cc4)c3C[C@H]2CN1C(=O)c1ccccc1 | 0.244 | 0.657 | 0.209 | 0.629 | 1.41 | 1.79 | 1.19 | 0.0659 (inactive) | 0.198 | 0.0274
O=C1OCC=C[C@H]2OC34C=CCN(c5ccc6ccccc6c5)C(=O)[C@H]3N(CCCCCCO)C(=O)[C@@H]4[C@@H]12 (stereo not given in full) | 0.787 | 1.94 | -0.133 | -0.566 | -1.15 | 0.781 | 1.57 | 0.78 (inactive) | -0.302 | -0.226
COC(=O)[C@@]1(Cc2ccccc2)[C@H]2c3cc(C(=O)N(C)C)n(CCSCCO)c3C[C@H]2CN1C(=O)c1ccccc1 | -0.303 | 1.07 | 0.0413 | 0.689 | 1.17 | 1.28 | 1.24 | 1.27 (inactive) | 0.335 | 0.347
CC(C)(C)OC(=O)CC[C@@]1(C(=O)NCCN2CCOCC2)N=C(c2ccc(OCCCO)cc2)O[C@@H]1c1ccccc1N=[N+]=[N-] | 0.793 | 0.122 | 0.0789 | 1.01 | 1.49 | 1.56 | 1.32 | 4.07 (inactive) | 1.67 | 0.232
CC1CC/C=C\[C@H]2OC34C=CCN(c5ccc(Cl)cc5)C(=O)[C@H]3N(CCO)C(=O)[C@]4(C)C2C(=O)O1 (stereo not given in full) | 0.359 | 0.0741 | -0.12 | -0.472 | -0.749 | 0.93 | 0.842 | -0.39 (inactive) | -0.448 | -0.106
CC1CC/C=C\[C@H]2OC34C=CCN(Cn5nnc6ccccc65)C(=O)[C@H]3N(C(CO)C(C)C)C(=O)[C@@H]4C2C(=O)O1 (stereo not given in full) | 0.0351 | -0.804 | -0.175 | -0.266 | 0.145 | 1.22 | 1.42 | 0.298 (inactive) | -0.314 | 0.0505
O=C1O[C@H](c2ccccc2)[C@H](c2ccccc2)N2[C@H]1[C@@H](C(=O)O)[C@]1(C(=O)Nc3ccc(C#CC4=CCCCC4)cc31)[C@H]2c1ccccc1OCCO | 0.943 | 0.914 | -0.0885 | 0.729 | 1.01 | 1.69 | 0.994 | 0.755 (inactive) | 0.792 | 1.13
O=C1OCCC/C=C\[C@H]2OC34C=CCN(c5ccc6ccccc6c5)C(=O)[C@H]3N(CCCCCCO)C(=O)[C@@H]4C12 (stereo not given in full) | 0.221 | -0.295 | -0.0824 | -0.648 | -1.15 | -0.177 | 1.25 | -0.824 (inactive) | -0.307 | -0.0239
COc1ccc([Si](C)(C)[C@H]2[C@H](CCn3cc([C@H](O)c4ccccc4)nn3)O[C@@]3(C(=O)N(Cc4cccc(N5CCOC5=O)c4)c4ccccc43)[C@@H]2C)cc1 | -0.218 | 0.071 | -0.003 | 0.29 | 0.401 | 0.209 | 1.04 | -0.955 (inactive) | -0.0127 | 0.155
C=CC[C@@]1(C(=O)N(C)C)N=C(c2ccc(OCCCO)cc2)O[C@@H]1c1ccccc1N=[N+]=[N-] | 1.12 | 1.72 | 0.0732 | 0.622 | 0.984 | 1.52 | 1.29 | 2.35 (inactive) | 1.21 | 0.011
CN(C)CCCC[C@@H]1NC(=O)[C@H]2C[C@@H](C(=O)NCCCCCNC(=O)CS)[C@@H](c3cccc(OCCO)c3)N2C1=O | -0.23 | 0.411 | -0.0785 | -0.0727 | -0.21 | 0.727 | 1.27 | 0.498 (inactive) | 0.0184 | -0.305
